# About 79,000 compounds went through this panel and 15% of them were active in at least one assay; those are over-represented in the sample as a whole. Values without a mark were called inactive. Calls of active or inactive are those of the source. Rule as the data show it: active = growth inhibition above about 70%; inactive = the rest.
# Experiment: NCI Yeast Anticancer Drug Screen. Data for the sgs1 strain (AID 173);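 also: 0% = growth of vehicle-only control cultures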
# Conditions: S. cerevisiae sgs1 mutant, at 33.0 µM, stronger effect = higher value
# Outline: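 Vehicle-treated cultures served as reference for growth inhibition of a yeast strain altered in DNA damage repair or cell cycle control after compound exposure.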
row,SMILES,growth inhibition
1,CCC/C(Cl)=N\OC(=O)Nc1cccc(C(F)(F)F)c1,90% (active)
2,[O-][n+]1c2ccc(O)cc2nc2ccc(Cl)cc21,46%
3,Clc1ccccc1C1OC1c1ccccc1Cl (stereo unspecified),-38%
4,c1ccc2c(c1)c1ncccc1c1nccnc21,3%
5,CC(=O)Nc1ccc2c(c1)C(=Nc1ccc(C(=O)O)cc1)c1ccccc1-2,25%
6,COc1ccc(OC)c2cc3ccccc3cc12,-1%
7,COc1cc(C2c3cc4c(cc3OC(NNc3ccccc3)C2C)OCO4)cc(OC)c1OC (stereo unspecified),88% (active)
8,O=C1c2cc([N+](=O)[O-])ccc2-c2cccc(F)c21,34%
9,CCCCCCCCCCCC(=O)N(C)C,34%
10,CCCCCCCCCCCC1=C(O)C(=O)C=C(O)C1=O,95% (active)
11,Cc1ccc(CSC(N)=Nc2ccccc2)cc1C,19%
12,CCCCCCCCCCC1CCC(=O)O1 (stereo unspecified),20%
13,O=[N+]([O-])c1cc(CCl)ccc1CCl,96% (active)
14,Nc1ccc2c(c1)C(=O)c1cccc(N)c1C2=O,79% (active)
15,CCCCCCCCCCNC(=O)OCC,59%
16,CC1=C(C)Cc2c(O)ccc(O)c2C1,7%
17,COc1ccc2c(c1)C(=O)c1ccccc1C2,0%
18,CCC(=O)OCCn1c2nc(=O)[nH]c(=O)c-2nc2cc(C)c(C)cc21,83% (active)
19,O=C(OCCN1CCCCCC1)C(c1ccsc1)C1CCCCC1 (stereo unspecified),31%
20,Oc1c(Br)cc(Br)cc1C1CCCCC1,95% (active)
21,CC1(C)[C@@H]2CC[C@]1(C)[C@H](OC(=O)CSC#N)C2,94% (active)
